The values below come from PubChem BioAssay AID504652 (National Center for Advancing Translational Sciences (NCATS), 2011).

The campaign covered roughly 360,000 compounds. About 11,000 (3.1%) were called active. Rule as the data show it: active = activity change below about -30%; inactive = the rest. Only a selection was taken, and actives are over-represented in it overall.
% is scaled to controls: 0 for no effect and ±100 for the full control effect.

Chain of D(1A) dopamine receptor (Homo sapiens) (P21728 whole entry, looked up): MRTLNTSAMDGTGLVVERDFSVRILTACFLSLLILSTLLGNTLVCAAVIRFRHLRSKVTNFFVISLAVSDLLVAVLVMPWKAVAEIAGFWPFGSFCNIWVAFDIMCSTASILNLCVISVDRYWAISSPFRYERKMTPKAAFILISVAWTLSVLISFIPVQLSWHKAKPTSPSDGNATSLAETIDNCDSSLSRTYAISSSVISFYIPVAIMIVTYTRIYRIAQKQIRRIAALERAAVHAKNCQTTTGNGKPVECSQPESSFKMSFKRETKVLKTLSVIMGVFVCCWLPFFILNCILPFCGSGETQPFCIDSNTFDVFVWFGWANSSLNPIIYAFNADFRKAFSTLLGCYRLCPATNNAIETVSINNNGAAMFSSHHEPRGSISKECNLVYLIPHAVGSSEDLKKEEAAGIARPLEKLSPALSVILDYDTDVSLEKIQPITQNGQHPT

The target of this experiment is D(1A) dopamine receptor (Homo sapiens) (UniProt P21728). The experiment can be described thus: Antagonist of Human D 1 Dopamine Receptor: qHTS. As to conditions: HEK293 TREx D1 cells, calcium flux, dopamine EC80; at 10 µM; active compounds read low. An excerpt:
Dopamine receptors (DARs) are involved in the etiology and/or therapy of a number of neuropsychiatric and endocrine disorders. For instance, all receptor-based antiparkinsonian drugs work via stimulating the […] DAR subtype whereas all FDA-approved antipsychotic agents are antagonists of this receptor. […] There are three different types of allosteric modulators that we are seeking, two of which will stimulate or augment receptor signaling, allosteric agonists and potentiators, while the third, allosteric antagonists, will attenuate receptor signaling. The present primary screening assay measures compound antagonism after an EC80 addition of dopamine by tracking calcium flux in a […], inducible Hek293 Trex D1 cell line. NIH Chemical Genomics Center [NCGC] NIH Molecular Libraries Probe Centers Network [MLPCN] MLPCN Grant: NS064831-01 Assay Submitter (PI): David Sibley
Freshly passaged cells are plated in 1536 well black, clear bottom plates at a density of 4000 cells/well in 3 ul of complete media containing 1x tetracycline inducer. After an overnight incubation at 30 C in 5% CO2, cells are loaded with 2 ul of the no wash Calcium Assay Kit (ABD Bioquest) and incubated at room temperature for 30 to 90 minutes. Agonist read: A 10 cycle (1 second/cycle) baseline measurement is taken and then the FDSS online 1536 pintool delivers 23 nl of compound library (as well as dopamine controls) to the plate. The plate is measured for kinetically at 1 cycle/sec for 180 seconds. Following the 180 second read, 1 ul of an EC80 (negative modulation assay) is delivered by an onboard pipette head. Measurements are taken kinetically for an additional 180 seconds.
On the technique in general: Quantitative high-throughput screening tests each substance at several concentrations.
In the case of `Cc1ccc(NC(=O)c2ccn(C(=O)Nc3ccccc3)n2)c(C)c1`, the activity change, negative = inhibition is 4.19% (inactive).

`O=C(COc1ccc(Cl)cc1)Nc1ccc(-c2nc3cc(Cl)ccc3o2)c(O)c1`: the activity change, negative = inhibition was 3.9% (inactive). `Cc1ccccc1CNC(=O)c1ccc(NC(=O)N2CCCCc3ccccc32)cc1`: the activity change, negative = inhibition was 12.4% (inactive). On to `Cc1nn(-c2nc(-c3ccccc3)cc(C(F)(F)F)n2)c(C)c1Cl`, for which the activity change, negative = inhibition was 5.82% (inactive).

On to `O=C1OC(C(=O)Nc2cccc(Br)c2)Cc2ccccc21` (stereo not given), for which the activity change, negative = inhibition was 3.01% (inactive). Consider `Cc1ccc(C)c(N2CCN(CCCNC(=O)Nc3ccc(Cl)cc3)CC2)c1`, for which the activity change, negative = inhibition is -58.4% (active). With `Cc1ccc(C)c(Cn2c(C(=O)O)c(CNCc3cccs3)c3ccccc32)c1`, the activity change, negative = inhibition is 57.2% (inactive). For the compound `COc1ccc(S(=O)(=O)N(CC(=O)NCc2ccco2)c2ccc(F)cc2)cc1`, the activity change, negative = inhibition was -3.07% (inactive). Turning to `N#CN1CCC(NS(=O)(=O)c2cccc(F)c2)C1` (stereo not given), the activity change, negative = inhibition was -5.93% (inactive). Under `COc1cc(C(=O)N/C(=C\c2cn(C)c3ccccc23)C(=O)N2CCOCC2)cc(OC)c1OC` stands -33.6% (active). In the case of `CC(=O)c1ccc(NC(=O)C2CC(=O)Nc3nc4ccccc4n32)cc1` (stereo not given), the activity change, negative = inhibition is -16% (inactive).

As for `COC(=O)c1ccccc1NC(=O)Cn1c(=O)n(-c2cccc(C(F)(F)F)c2)c(=O)c2c(C)c(C)sc21`, the activity change, negative = inhibition was 0.199% (inactive). As for `O=C(O)c1ccc2c(c1)N(Cc1ccc(F)cc1)C(=O)c1ccccc1S2=O` (stereo not given), the activity change, negative = inhibition is -20.6% (inactive). Consider `CC(C)c1ccc(OCC(=O)N(Cc2ccc(N(C)C)cc2)C2CCS(=O)(=O)C2)cc1` (stereo not given), for which the activity change, negative = inhibition was 12% (inactive).

For `O=S(=O)(c1ccc(Br)cc1)N1CCC(c2nc3ccccc3[nH]2)CC1`, the activity change, negative = inhibition was -31.8% (active). For `COc1ccc(NC(=O)c2sc3nc(-c4cc5cccc(OC)c5oc4=O)[nH]c(=O)c3c2C)cc1` the value was 7.97% (inactive). With `COc1cccc(CNC(=O)C2CCC(CNS(=O)(=O)c3cccs3)CC2)c1` (stereo not given), the activity change, negative = inhibition was -1.65% (inactive). Under `Clc1ccc(CSc2nncn3c2cc2occc23)cc1` stands -0.2% (inactive); under `Cc1ccc(-c2ccc(CCC(=O)O)n2-c2ccc(C(N)=O)cc2)cc1`, -5.89% (inactive). Under `Cc1cccc(C(=O)NCCCN2CCCC2=O)c1` stands -31.5% (active). Under `CCCCN(C)S(=O)(=O)c1ccc(C(=O)Nc2sc3c(c2C(N)=O)CC(C)(C)NC3(C)C)cc1` stands 18.5% (inactive); under `O=C(c1ccco1)N1CCN(C(=O)C2CC(c3ccc(Cl)c(Cl)c3)=NO2)CC1` (stereo not given), -36.7% (active). Consider `CCOc1ccc(N2CC(C)Cn3c2nc2c3c(=O)n(Cc3c(F)cccc3Cl)c(=O)n2C)cc1` (stereo not given), for which the activity change, negative = inhibition is -2.48% (inactive). As to `Cc1ccc(C(=O)Nc2ccccc2F)cc1S(=O)(=O)N1CCOCC1`, the activity change, negative = inhibition is -16.7% (inactive). As for `CCn1cc(C(=O)N/N=C(/C)c2ccc(F)cc2)c(=O)c2cc(F)c(N3CCCC3)cc21`, the activity change, negative = inhibition was 1.71% (inactive). Regarding `CCOc1c(OC)cccc1C(=O)NCC1(c2ccccc2)CCCC1`, the activity change, negative = inhibition is 19% (inactive). For `S=C(NCc1ccco1)NCc1ccccc1Cl`, the activity change, negative = inhibition is -32.9% (active).

Turning to `CCOc1ccc(C(=O)NC(=S)Nc2ccc(N3CCOCC3)c(Cl)c2)cc1[N+](=O)[O-]`, the activity change, negative = inhibition is -18.8% (inactive).

As for `COc1cc(CCC(=O)Nc2ccncc2Cl)cc(OC)c1OC`, the activity change, negative = inhibition was 1.11% (inactive). For `Fc1ccc2[nH]c3c(N4CCSCC4)ncnc3c2c1` the value was -30.2% (active); for `O=C(Cn1cnc2c(cnn2-c2ccccc2)c1=O)NCc1ccccc1`, 5.27% (inactive).

As for `CN(Cc1ccccc1)c1ncnc2onc(-c3ccc(F)cc3)c12`, the activity change, negative = inhibition is -1.84% (inactive). Turning to `CCCCCn1c(CCNC(=O)c2ccc(F)cc2)nc2ccccc21`, the activity change, negative = inhibition is -29.3% (inactive). For `COc1ccc(C(CCNCc2ccccc2F)c2ccc(F)cc2)cc1` (stereo not given), the activity change, negative = inhibition is -7.29% (inactive). Take `O=C(CSc1nc2nccnc2c(=O)n1CCc1c[nH]c2ccccc12)Nc1ccccc1F`: the activity change, negative = inhibition is -39.8% (active). Under `Clc1cccc(-n2ncc3c(NCCc4ccccc4)ncnc32)c1` stands -27.8% (inactive); under `Cc1cc2c(cc3c(SCc4nc(-c5ccccc5)oc4C)nnc(C)n32)o1`, -21.6% (inactive); under `CC1=CC(=C(C#N)c2nc3ccccc3s2)C=C(C)N1c1ccc(F)cc1F`, -3.42% (inactive).

For `CCOc1ccc(CCNC(=O)CN(c2ccc(C)cc2)S(=O)(=O)N(C)C)cc1OCC`, the activity change, negative = inhibition was 6.83% (inactive). Regarding `COc1ccc(C(=O)N(Cc2ccccc2)c2ccc(C)cc2)cc1S(=O)(=O)N1CCOCC1`, the activity change, negative = inhibition is 8.42% (inactive).

As to `Cc1ccc(S(=O)(=O)N2CCc3cc(C(=O)Nc4ccc(Cl)cc4C)ccc32)cc1`, the activity change, negative = inhibition was 3.15% (inactive). As for `CCOC(=O)Cn1c(=O)n(-c2ccccc2OC)c2nc(-c3cccc(F)c3)nc(C(N)=O)c21`, the activity change, negative = inhibition is -25% (inactive). Consider `CCOc1ccc(S(=O)(=O)N2CCC(C(=O)OCc3ccc(OC)cc3)CC2)cc1`, for which the activity change, negative = inhibition is -16.6% (inactive).

On to `O=Cc1c(Nc2ccccc2Cl)nc2ccccn2c1=O`, for which the activity change, negative = inhibition is 9.2% (inactive). Consider `Cc1cc(-c2ccccc2)n2nc(-c3ccccc3)cc2n1`, for which the activity change, negative = inhibition was 5.34% (inactive). With `N#Cc1ccc(OCCN2C(=O)NC3(CCSC3)C2=O)cc1` (stereo not given), the activity change, negative = inhibition was -30.6% (active). Take `Cc1c(C(=O)NC(C)C2CC3CCC2C3)cccc1[N+](=O)[O-]` (stereo not given): the activity change, negative = inhibition was 18.8% (inactive). For `CCc1ccc(NC(=O)CSc2nc3c([nH]c4ccccc43)c(=O)n2-c2cccc(OC)c2)cc1` the value was -24.8% (inactive); for `O=C(Oc1ccc(C(=S)N2CCOCC2)cc1)c1ccc(F)cc1`, -12.9% (inactive). Turning to `CN(C(=O)c1cccc(OC2CCN(S(=O)(=O)N(C)C)CC2)c1)C1CCOC1` (stereo not given), the activity change, negative = inhibition is -17.2% (inactive). For `CCC1CCCCN1C(=O)Cn1c(=O)n(CCCCCC(=O)NCc2ccccc2)c(=O)c2sccc21` (stereo not given), the activity change, negative = inhibition was -26.9% (inactive). `Cc1ccc(C(C[N+](=O)[O-])c2c(C)cc3ccccn23)cc1` (stereo not given): the activity change, negative = inhibition was -51.3% (active). With `O=C(CNC(=O)c1ccc(Cl)c(C(F)(F)F)c1)OC(C(=O)Nc1cc(C(F)(F)F)ccc1Cl)c1ccccc1` (stereo not given), the activity change, negative = inhibition is 7.72% (inactive). Consider `Oc1ccc(-c2csc(Nc3cccnc3)n2)cc1`, for which the activity change, negative = inhibition is -30.4% (active).

For `CN1CCOc2cc(S(=O)(=O)N3CCN(S(=O)(=O)c4c(F)cccc4F)CC3)cnc21`, the activity change, negative = inhibition is 1.83% (inactive). With `NS(=O)(=O)c1ccc(CCNC(=S)Nc2ccc(S(N)(=O)=O)cc2)cc1`, the activity change, negative = inhibition is -10.1% (inactive).

On to `Cc1nn(Cc2ccc(C(=O)N3N=C(C(F)F)CC3(O)C(F)F)cc2)c(C)c1[N+](=O)[O-]` (stereo not given), for which the activity change, negative = inhibition was -31.2% (active). As to `CC(Nc1ccc(-c2nc(-c3ccco3)no2)cc1[N+](=O)[O-])c1ccccc1` (stereo not given), the activity change, negative = inhibition was -5.4% (inactive). For `CC1Cc2ccccc2N1C(=O)CSc1nnc(C2CC2)n1C` (stereo not given) the value was -45.3% (active); for `Fc1ccccc1Oc1ncnc2c1oc1ccccc12`, -11.6% (inactive).
